This assay deals with Voltage-dependent N-type calcium channel subunit alpha-1B (Homo sapiens) (UniProt Q00975). Nature of the assay: inhibitors of Mint1-CaV2.2 protein interaction, biochemical, HTRF (AID 2073). To be noted: at 20 µM, stronger effect = higher value. On the technique in general: In TR-FRET formats the signal depends on donor and acceptor labels being close together.
Where [1] appears, read: measured here: average of repeat tests.

Among all 290,000 compounds or so, about 570 (0.2%) were called active. Roughly 1% stayed inconclusive and do not appear here. The sample holds actives, similar compounds and a random draw of the others, so the mix is not that of the screen. Cut-off read from the data, not from the text of the source: active = inhibition mostly above about 51% (no sharp cut-off); inconclusive = no clear call, values can overlap the other calls; inactive = mostly below about 53%.

Chain of Voltage-dependent N-type calcium channel subunit alpha-1B (Homo sapiens) (Q00975 whole entry, looked up): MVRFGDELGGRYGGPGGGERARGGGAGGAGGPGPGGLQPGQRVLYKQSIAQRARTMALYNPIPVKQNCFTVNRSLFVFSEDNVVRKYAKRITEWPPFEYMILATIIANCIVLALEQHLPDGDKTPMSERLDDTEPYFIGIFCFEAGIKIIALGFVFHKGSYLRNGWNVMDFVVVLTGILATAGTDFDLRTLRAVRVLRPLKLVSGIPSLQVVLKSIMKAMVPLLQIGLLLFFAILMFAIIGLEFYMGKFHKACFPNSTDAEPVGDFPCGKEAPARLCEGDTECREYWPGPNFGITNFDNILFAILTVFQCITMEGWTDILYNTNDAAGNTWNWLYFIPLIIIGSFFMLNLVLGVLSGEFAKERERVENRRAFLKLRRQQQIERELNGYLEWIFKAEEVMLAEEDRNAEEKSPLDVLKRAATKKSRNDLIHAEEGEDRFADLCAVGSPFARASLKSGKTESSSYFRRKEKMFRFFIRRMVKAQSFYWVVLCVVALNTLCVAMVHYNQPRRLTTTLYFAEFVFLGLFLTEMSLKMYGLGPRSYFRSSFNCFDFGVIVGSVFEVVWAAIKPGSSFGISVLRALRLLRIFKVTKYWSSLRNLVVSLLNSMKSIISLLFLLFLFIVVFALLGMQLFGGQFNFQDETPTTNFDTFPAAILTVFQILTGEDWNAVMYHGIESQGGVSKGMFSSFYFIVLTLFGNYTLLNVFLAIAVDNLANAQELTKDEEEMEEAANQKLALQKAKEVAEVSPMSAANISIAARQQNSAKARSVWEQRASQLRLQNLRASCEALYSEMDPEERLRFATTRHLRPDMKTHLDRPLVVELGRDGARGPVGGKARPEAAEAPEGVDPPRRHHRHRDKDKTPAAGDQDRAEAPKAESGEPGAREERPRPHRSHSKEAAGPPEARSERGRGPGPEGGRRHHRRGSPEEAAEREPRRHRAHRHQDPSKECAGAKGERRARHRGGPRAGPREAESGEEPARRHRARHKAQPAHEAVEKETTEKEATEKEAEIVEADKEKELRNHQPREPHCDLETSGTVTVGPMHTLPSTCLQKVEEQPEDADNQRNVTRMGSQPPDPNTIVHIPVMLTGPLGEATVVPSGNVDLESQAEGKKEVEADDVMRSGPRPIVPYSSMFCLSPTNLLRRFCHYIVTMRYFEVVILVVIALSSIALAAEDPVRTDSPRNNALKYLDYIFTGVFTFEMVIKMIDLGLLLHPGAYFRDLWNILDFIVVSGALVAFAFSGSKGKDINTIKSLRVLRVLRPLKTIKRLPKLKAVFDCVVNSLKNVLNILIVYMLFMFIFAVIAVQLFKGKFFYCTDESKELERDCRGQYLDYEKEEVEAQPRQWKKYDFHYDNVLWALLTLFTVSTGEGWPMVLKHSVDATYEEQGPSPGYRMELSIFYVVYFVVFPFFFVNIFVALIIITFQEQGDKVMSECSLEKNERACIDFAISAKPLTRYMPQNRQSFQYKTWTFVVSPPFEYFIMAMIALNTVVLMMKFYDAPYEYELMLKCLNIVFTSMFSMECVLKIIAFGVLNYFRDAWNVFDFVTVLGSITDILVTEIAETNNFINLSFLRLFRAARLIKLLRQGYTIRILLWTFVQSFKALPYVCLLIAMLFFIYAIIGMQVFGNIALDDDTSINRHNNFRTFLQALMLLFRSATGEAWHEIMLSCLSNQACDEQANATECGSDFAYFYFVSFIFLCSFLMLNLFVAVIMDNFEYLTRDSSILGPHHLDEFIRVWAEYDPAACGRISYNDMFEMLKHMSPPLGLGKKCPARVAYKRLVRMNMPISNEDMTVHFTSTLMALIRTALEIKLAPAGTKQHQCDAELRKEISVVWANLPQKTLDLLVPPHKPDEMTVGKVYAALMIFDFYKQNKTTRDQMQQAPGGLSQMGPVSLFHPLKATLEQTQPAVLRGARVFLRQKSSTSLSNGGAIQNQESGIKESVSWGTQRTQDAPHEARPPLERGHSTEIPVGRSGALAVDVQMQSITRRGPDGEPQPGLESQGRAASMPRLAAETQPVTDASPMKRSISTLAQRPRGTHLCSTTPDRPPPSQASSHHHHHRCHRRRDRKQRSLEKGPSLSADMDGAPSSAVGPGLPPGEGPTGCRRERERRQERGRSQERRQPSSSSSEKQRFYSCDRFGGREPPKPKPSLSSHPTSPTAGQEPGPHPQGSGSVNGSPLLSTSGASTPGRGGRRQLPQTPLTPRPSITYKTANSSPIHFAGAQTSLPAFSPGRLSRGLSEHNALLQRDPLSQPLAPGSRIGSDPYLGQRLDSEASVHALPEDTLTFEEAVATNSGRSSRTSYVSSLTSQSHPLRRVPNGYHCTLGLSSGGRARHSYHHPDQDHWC

With `COc1ccc(/C=C/C(=O)N/C(=C\c2ccco2)C(=O)NCCc2nc3ccccc3[nH]2)cc1`, the inhibition (as a rule, the relative decrease from the control value, in per cent) is 4.5% (inactive).

For the compound `Cc1ccc(-c2nc(CN(C)C3CCOC3)c(C)o2)s1` (centres undefined), the inhibition was 7.1% (inactive).

For `Cn1c(=S)[nH]c(=O)c2ncc(=O)[nH]c21`, the inhibition was -1.9% (inactive).

On to `Clc1ss/c(=N\c2ccccn2)c1Cl`, for which the inhibition is 6.4% (inactive).

On to `CCOC(=O)/C(C#N)=C1/C=Nc2ccccc2N1`, for which the inhibition was 14.4% (inactive).

For `Cc1cccc(OCC(=O)N/N=C/C=C/c2ccco2)c1`, the inhibition is 59.6% (inactive). Under setting [1], the inhibition was 16%.

For the compound `Cc1nc2cc(F)ccc2n1C1CCN(S(=O)(=O)c2ccccc2)CC1`, the inhibition was 5.6% (inactive).

Take `OCCNc1nc(-c2ccccc2)c2cc(Cl)ccc2n1`: the inhibition was 15.1% (inactive).

`O=C(CN1C(=O)C2C3C=CC(C4CC34)C2C1=O)Oc1ccccc1` (centres undefined): the inhibition was -1.6% (inactive).

As to `COc1cc(NC(=O)c2ccccc2)c(OC)cc1NC(=O)Cc1cccs1`, the inhibition is 51.4% (active).

With `COCCNC(=O)c1cccc(Nc2nc(-c3ccccc3)c3cc(Cl)ccc3n2)c1`, the inhibition was 54.5% (active).

`CCC(=O)Nc1ccc(C(=O)CSc2nc3ccc(C)cc3[nH]2)cc1`: the inhibition was 32.1% (inactive).

`COc1ccc(-c2nn(-c3ccccc3)cc2C(=O)N/N=C/c2ccc([N+](=O)[O-])o2)cc1`: the inhibition is 50.6% (inactive). In addition, under setting [1], the inhibition is 11.4%.

For `CC1=CC(=O)c2c(O)ccc(O)c2C1=O`, the inhibition was 85.1% (active).

With `CC(=O)c1cccc(Nc2nc(-c3ccccc3)cs2)c1`, the inhibition was 0.5% (inactive).

Consider `COc1cc(/C=C2\SC(N)=NC2=O)ccc1OCC(=O)Nc1ccc(C)cc1`, for which the inhibition was 61.4% (active).

For `O=c1oc2c(O)c(O)cc3c(=O)oc4c(O)c(O)cc1c4c23`, the inhibition is 9.6% (inactive).

Regarding `CC1(C)Cc2nc3sc(C(=O)O)c(N)c3cc2CS1`, the inhibition is 54.6% (active).

In the case of `CC(C)NC(=O)C1(S(=O)(=O)c2ccccc2)CC=CC1`, the inhibition is 4.8% (inactive).

In the case of `CCN(CC)C(=O)C(=O)Nc1ccc(OC)c(Cl)c1`, the inhibition is 1.5% (inactive).

Consider `O=C(Nc1ccc(Cc2ccc(NC(=O)N3CCOCC3)cc2)cc1)N1CCOCC1`, for which the inhibition was 3.3% (inactive).

For `O=c1c2c3n(c(=O)nc2[nH]n1-c1ccccc1)CCCCC3`, the inhibition is 1.1% (inactive).

For `Cc1ccc(NC(=O)CN2C(=O)S/C(=C\c3ccc(-c4cccc(C(=O)O)c4C)o3)C2=O)cc1`, the inhibition was 7.6% (inactive).

On to `Nc1c(C(=O)Nc2ccccc2)sc2nc3c(c(-c4ccco4)c12)CCC3`, for which the inhibition is 29.5% (inactive).

On to `O=C(O)C1CCC(N2C(=O)c3c(Cl)c(Cl)c(Cl)c(Cl)c3C2=O)CC1` (centres undefined), for which the inhibition was 81.3% (active).

Consider `O=C1/C(=C/c2cccc(Br)c2)SC(=S)N1/N=C/c1cc([N+](=O)[O-])ccc1O`, for which the inhibition is -2.1% (inactive).

As to `O=C(Nc1ccccc1Cl)c1ccccc1`, the inhibition was 23.6% (inactive).

Turning to `O=C1C2C3C=CC(C3)C2C(=O)N1c1n[nH]c(-c2ccccc2)n1` (centres undefined), the inhibition was 11% (inactive).

For `c1ccc(Cc2nnc3sc(-c4cccnc4)nn23)cc1`, the inhibition was -12.8% (inactive).

As to `CCOC(=O)c1cnn(-c2cc(C)cc(C)c2)c1N`, the inhibition was 3.5% (inactive).

For `C[C@H]1[C@H](C)CC[C@]2(C)CC[C@]3(C)C(=CC[C@@H]4[C@@]5(C)CC[C@@H](O)[C@](C)(C(=O)O)[C@@H]5CC[C@]43C)[C@H]12`, the inhibition was 77% (active).

In the case of `C/C(=N\NC(=O)c1ccccc1Cl)c1ccccn1`, the inhibition was 16.3% (inactive).

Consider `CC(C)(C)C1CCC(=NNC(=O)C(=O)NC2CCCCC2)CC1` (centres undefined), for which the inhibition is 2.1% (inactive).

In the case of `Cc1ccc2[nH]c(=O)c(CNC(C)C)cc2c1`, the inhibition is 15.1% (inactive).

Consider `Cc1ccc(-n2cccc2/C=C2/C(=N)N3C(=NC2=O)SN=C3S(C)(=O)=O)cc1Cl`, for which the inhibition is 29.3% (inactive).

As to `CNc1ccc(Br)cc(C(=O)/C=C/c2cccc(Cl)c2Cl)c1=O`, the inhibition is 41.9% (inactive).

Take `CCOC(=O)C1(Cc2ccccc2C)CCCN(C(=O)c2ccoc2)C1` (centres undefined): the inhibition was 14.3% (inactive).

Consider `CCCN1C(=O)/C(=C\C=C2/Sc3ccccc3N2CCO)SC1=S`, for which the inhibition is 26.3% (inactive).

`CCOC(=O)c1c(N2C(=O)C3CC(C)=C(C)CC3C2=O)sc(C)c1C` (centres undefined): the inhibition is -2.7% (inactive).

Turning to `O=c1[nH]c2ccccc2c2nc3ccccn3c12`, the inhibition is 23.2% (inactive).

`CCN1CCCC1CNC(=O)c1cc2c(C)nc3ccccc3c2o1` (centres undefined): the inhibition was 5.2% (inactive).

On to `COc1ccc(C(NC(=O)CC(C)C)c2c(O)ccc3ccccc23)cc1` (centres undefined), for which the inhibition is 15.2% (inactive).

Turning to `CCCCN(C)C(=O)CSc1nc(NCc2ccc(OC)cc2)c2ccccc2n1`, the inhibition is -1% (inactive).

For the compound `Cc1cc(N)n2nc(C(F)(F)F)nc2n1`, the inhibition was -3.1% (inactive).

Turning to `Nc1cccc2c(=O)c3ccccc3[nH]c12`, the inhibition was 41.4% (inactive).

In the case of `CS(=O)(=O)NCCSCc1c(Cl)cccc1Cl`, the inhibition is 28.1% (inactive).

On to `C=CC#CC1(O)CC(C)[N+](C)(C)CC1C` (centres undefined), for which the inhibition was 17.6% (inactive).

On to `CCOc1ccc(NC(=S)Nc2cccc3cnccc23)cc1`, for which the inhibition is 27% (inactive).

On to `N#CC(C#N)=c1ccc2c(c1)N1C3=C(CCCC3)CC3CCCCC31N=2` (centres undefined), for which the inhibition was -36.3% (inactive).

With `CCn1c(SCC(=O)NC2CCCCC2)nnc1C(C)NC(=O)c1ccccc1F` (centres undefined), the inhibition was 8.6% (inactive).

With `Cc1ccc(NC2SC(=O)N(CC(=O)O)C2=O)cc1` (centres undefined), the inhibition is -7.4% (inactive).

For the compound `O=C(COc1ccc(Cl)cc1Cl)c1ccc[nH]1`, the inhibition is 21.1% (inactive).

Consider `COc1ccc(/C=C2\SC(=O)N(CCC(=O)Nc3ccc(S(=O)(=O)Nc4nccs4)cc3)C2=O)cc1`, for which the inhibition was 25.3% (inactive).

As for `CCOc1ccc(/C=N/NC(=O)CSc2n[nH]c(=O)[nH]c2=O)cc1OC`, the inhibition is -0.5% (inactive).

Consider `O=C(NCc1ccccc1)c1ccc2nc(-c3ccco3)c(-c3ccco3)nc2c1`, for which the inhibition is 55.4% (inactive). For the same compound, the inhibition under setting [1] was determined as 20.4%.

`N#Cc1c(N2CCCCC2)nc(N2CCCCC2)c2c1CCN(Cc1ccccc1)C2`: the inhibition was 16.2% (inactive).

Turning to `COc1ccc(OC)c(NC(=O)CCC(=O)N(Cc2ccc(OC)c(OC)c2)c2nccs2)c1`, the inhibition is 0.5% (inactive).

Regarding `Cc1ccc(C)c(N2CCN(C(=O)CCn3c(=S)[nH]c4cc5c(cc4c3=O)OCO5)CC2)c1`, the inhibition is 4.3% (inactive).

`CCc1ccc2nc(NC(=O)c3ccc(N4C(=O)CCC4=O)cc3)sc2c1`: the inhibition is 32.1% (inactive).

Regarding `CCCNC(=O)CSc1nccn1Cc1ccco1`, the inhibition is -17.8% (inactive).

For the compound `N#CCCN1CCCN(CCC#N)CCN(CCC#N)CCCN(CCC#N)CC1`, the inhibition was -13.6% (inactive).

For the compound `Cc1cccc(N=C2NC(=O)/C(=C/C=C/c3ccco3)S2)c1`, the inhibition is 57.2% (inactive). Further, the inhibition under setting [1] came to 31.3%.

Regarding `O=C1C2C3C=CC(C3)C2C(=O)N1c1ccc(-c2nc3ccccc3o2)cc1` (centres undefined), the inhibition was 15.5% (inactive).

For the compound `COC(=O)/C=C1/SC(=Nc2ccc(C)cc2C)NC1=O`, the inhibition is 0.9% (inactive).

As for `CC1(c2ccccc2)NC(=O)N(Cc2ccc([N+](=O)[O-])cc2)C1=O` (centres undefined), the inhibition was -5.3% (inactive).

For the compound `O=C(NCc1ccco1)c1cccn2c(=O)c3cc4ccccc4cc3nc12`, the inhibition is 54.4% (active).

Consider `COc1ccc(N2C(=O)C(Cl)=C(N3CCCC3)C2=O)cc1`, for which the inhibition is 19.5% (inactive).

Regarding `Cc1ccc(-n2c(=O)c3cc4c(=O)n(-c5ccc(C)c(C)c5)c(=O)c4c(C(=O)c4ccc(C(=O)O)cc4)c3c2=O)cc1C`, the inhibition is 85% (active).

For `CC(C)Cn1c(N)c(C(=O)COC(=O)c2cc(-c3ccco3)nc3ccccc23)c(=O)n(C)c1=O`, the inhibition was 19.7% (inactive).

As to `NNC(=O)c1cc(O)c(O)c(O)c1`, the inhibition was 63.1% (active).

On to `O=C(COC(=O)/C=C/c1ccco1)NCc1ccco1`, for which the inhibition was 53.7% (active).

For `CC(C)CNc1nc(Oc2ccc(=O)[nH]n2)nc(N2CCOCC2)n1`, the inhibition is -12.9% (inactive).

`COc1ccc(/C=C2/SC(=O)N(CCC(=O)Nc3ccc(S(=O)(=O)Nc4nccs4)cc3)C2=O)cc1`: the inhibition is 53% (active).

On to `Cc1c(-c2ccnc3cc(C(=O)O)nn23)cnn1C`, for which the inhibition is 49.5% (inactive).

As to `Cc1ccc(OCC(=O)N/N=C/C=C/c2ccco2)cc1`, the inhibition was 53.6% (inactive). The inhibition under setting [1] was found to be 27.1%.

As to `COCCNC(=O)/C(C#N)=C/c1ccc(OCc2ccccc2)cc1`, the inhibition was -5.6% (inactive).

For the compound `CC(C)c1ccc(OCC(O)CN2CCCC2)cc1` (centres undefined), the inhibition is -4.2% (inactive).

Consider `Cc1ccccc1NC1=C(Cl)C(=O)OC1NC(=O)c1ccccc1` (centres undefined), for which the inhibition was -0.5% (inactive).

Take `CC(=O)Nc1ccc2c(c1)nc1n2CCN(C2CCCCC2)C1`: the inhibition is 30.1% (inactive).

Consider `CC1CCN(C(=O)C2CCCN(S(=O)(=O)c3cccc4nsnc34)C2)CC1` (centres undefined), for which the inhibition is 5.2% (inactive).

In the case of `O=C(CC1NCCNC1=O)Nc1cccc([N+](=O)[O-])c1` (centres undefined), the inhibition is -6.8% (inactive).

For the compound `COc1ccc(N/C(=N/c2nc(C)cc(C)n2)NC(=O)c2ccccc2)cc1`, the inhibition was 8.5% (inactive).

As for `COc1cc(/C=C/c2ccc3c(Br)cc(Br)c(O)c3n2)ccc1O`, the inhibition was 56.6% (active).

Consider `Cc1ccc(C(=O)N(CC(=O)NC2CCCC2)c2ccc3c(c2)OCCO3)s1`, for which the inhibition was -11% (inactive).

With `O=C(N/N=C/c1ccc([N+](=O)[O-])cc1)c1cc(C2CC2)[nH]n1`, the inhibition was -0.6% (inactive).

Consider `O=C(NNc1nc(-c2ccc(F)cc2)cs1)c1ccccc1`, for which the inhibition was 71.1% (active).

For `O=C(Nc1cccc(S(=O)(=O)NC2=NCCC2)c1)c1cc(-c2ccco2)nc2ccccc12`, the inhibition was 61.9% (active).

In the case of `CC(C)Oc1cccc(C(=O)C2CCCN(C(=O)c3ccsc3)C2)c1` (centres undefined), the inhibition is -8.4% (inactive).

For the compound `Cc1cc(C)cc(NC(=S)NCc2cccnc2)c1`, the inhibition was -3.3% (inactive).

The record behind these values is PubChem BioAssay AID2073 (Sanford-Burnham Center for Chemical Genomics, 2009).
